The full ranking holds about 33,000 sequences; the median of “E-score (-0.5 to 0.5)” is about -0.012, and the highest 2% start at about 0.29. The entries come from a sample that favours the highest values as a whole.
molecular target: T1, Ybr033w (UniProt P38073); assay: PBM E-score (8-mer binding enrichment) (E-score (-0.5 to 0.5)); higher = stronger / more preferred TF binding; conditions: protein concentration: 200 nM; construct: GST-full length
T1 sequence: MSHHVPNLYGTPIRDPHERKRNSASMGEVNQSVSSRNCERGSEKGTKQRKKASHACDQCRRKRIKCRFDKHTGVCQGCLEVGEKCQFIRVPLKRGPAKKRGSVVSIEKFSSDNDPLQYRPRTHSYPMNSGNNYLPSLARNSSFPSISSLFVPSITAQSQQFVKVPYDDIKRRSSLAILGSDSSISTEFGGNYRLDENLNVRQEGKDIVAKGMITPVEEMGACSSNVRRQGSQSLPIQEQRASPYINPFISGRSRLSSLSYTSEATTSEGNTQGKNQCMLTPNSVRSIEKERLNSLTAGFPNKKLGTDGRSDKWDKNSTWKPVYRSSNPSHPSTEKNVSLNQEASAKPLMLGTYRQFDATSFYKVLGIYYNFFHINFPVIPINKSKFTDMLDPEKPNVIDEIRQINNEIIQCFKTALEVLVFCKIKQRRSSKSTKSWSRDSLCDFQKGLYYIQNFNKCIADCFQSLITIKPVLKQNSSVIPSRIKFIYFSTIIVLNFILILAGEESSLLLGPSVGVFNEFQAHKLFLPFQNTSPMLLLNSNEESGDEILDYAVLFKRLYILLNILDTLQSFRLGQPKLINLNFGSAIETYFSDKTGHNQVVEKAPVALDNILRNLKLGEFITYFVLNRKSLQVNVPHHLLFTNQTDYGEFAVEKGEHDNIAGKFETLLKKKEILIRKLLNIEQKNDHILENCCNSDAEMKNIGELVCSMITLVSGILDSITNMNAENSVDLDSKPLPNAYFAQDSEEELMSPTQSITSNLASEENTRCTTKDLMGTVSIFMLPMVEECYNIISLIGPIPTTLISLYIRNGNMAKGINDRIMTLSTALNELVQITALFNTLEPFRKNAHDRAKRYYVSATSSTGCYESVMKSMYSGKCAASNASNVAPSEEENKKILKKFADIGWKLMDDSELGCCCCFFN
Method: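 Universal 'all 10-mer' protein binding microarrays (Agilent AMADID 015681) probed with GST-tagged S. cerevisiae TFs (full-length or DBD) made by in vitro transcription/translation (PURExpress), about 100-200 nM. Bound TF was detected with fluorescent anti-GST. Each ungapped 8-mer (which stands for itself and its reverse complement) is scored by the PBM enrichment score (E-score), a modified Wilcoxon-Mann-Whitney statistic from -0.5 to +0.5, computed with the Universal PBM Analysis Suite. Scale: above 0.35 generally sequence-specific binding.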

Row | Sequence | PBM E-score
1 | ATAATACC | 0.187
2 | AACTATAC | 0.151
3 | CCCGAGGC | -0.329
4 | ATTACTAA | 0.225
5 | AGGAAGAT | 0.323
6 | AATACTCT | 0.298
7 | GATATTGA | 0.177
8 | ATTGTGGA | 0.153
9 | GCAAAACA | 0.0364
10 | GGATCAAC | 0.369
11 | AACTAAAG | 0.231
12 | AGGAATAC | -0.131
13 | GAACAATA | 0.412
14 | AAATAATT | 0.388
15 | CATTCTCC | 0.0353
16 | AAATTTAG | 0.278
17 | AAAAGTTC | 0.373
18 | AGTAGATA | 0.311
19 | TGGTCGAA | -0.209
20 | TCATAACA | 0.23
21 | AATGATAA | 0.192
22 | CAGTGAAA | 0.126

Row | Sequence | PBM E-score
23 | GCGGAAAC | -0.191
24 | AGAGTAGG | 0.0322
25 | TACAAACA | 0.29
26 | CCTAAATC | 0.0625
27 | GCCGGAAC | 0.205
28 | TGATACCA | 0.092
29 | TCCCTAAA | 0.0945
30 | AAAATACG | 0.171
31 | ACTATTAC | 0.134
32 | GATAAAAC | 0.323
33 | TAGAAGAA | 0.0772
34 | CATAATTC | -0.00123
35 | GTTATGGA | 0.108
36 | GTAATCTA | 0.207
37 | GAATATCA | 0.259
38 | CGCAGGGA | -0.202
39 | CAATGACG | -0.158
40 | ATTCCACC | 0.208
41 | AAGGTTTG | 0.227
42 | AACTCTGG | -0.0682
43 | GCACTTCA | 0.0397
44 | ATTCAGTA | 0.13

Row | Sequence | PBM E-score
45 | GGATAATA | 0.349
46 | AGTGAATC | 0.0239
47 | CTATTTGA | 0.227
48 | CAATAAGC | 0.0395
49 | AAATGATC | 0.328
50 | ATAGCTGG | -0.0109
51 | TGGAACCA | 0.0554
52 | TAACCTCA | 0.0768
53 | GAATTAAC | 0.249
54 | ATACAAAA | 0.311
55 | AACAAGTC | 0.0761
56 | ATATATTA | 0.306
57 | GCTAGGCA | -0.146
58 | ATGACGCA | -0.0224
59 | GAGAATGA | 0.122
60 | ACAAAAAT | 0.308
61 | CAATTGCC | 0.0461
62 | ATCTACTG | 0.143
63 | ATAGCTAT | 0.13
64 | AACAAGTT | 0.188
65 | TTAGTAAA | 0.301
66 | CCTCTGCG | -0.252

Row | Sequence | PBM E-score
67 | AGCATACG | -0.0246
68 | CACCAACC | -0.105
69 | CATTTTAC | 0.298
70 | ACCTGCGG | -0.146
71 | ACCGTGAC | -0.159
72 | GGAACAAA | 0.45
73 | GTCGCGAC | 0.234
74 | CAGTTATC | -0.0111
75 | ACAAAAAC | 0.243
76 | TGGATCCA | -0.0233
77 | GTATTAAC | 0.0593
78 | AGTATTTA | 0.301
79 | ACTAGTCT | -0.0233
80 | GAATAAAC | 0.142
81 | AGATTGAC | 0.0305
82 | ATCTTCAG | 0.185
83 | AAGAATAT | 0.149
84 | ATCCTGGC | -0.0209
85 | CTTGCATC | -0.144
86 | AGACTGCA | -0.156
87 | ACAAAAGT | 0.0857

— the supplement of paper PMC3334620
